This note sets out measurements from PubChem BioAssay AID763 (NMMLSC, 2007).

Structures are written as SMILES. Values without a mark were called inactive. How the calls were made is not given here.

This experiment deals with fMet-Leu-Phe receptor (Homo sapiens) (UniProt P21462). Put plainly: human FPR1 ligand displacement single-point test – cell-based, single concentration, selectivity assay for FPRL1 ligand SAR project, SAR follow-up (AID 763). As to conditions: FPR1-expressing cells, fluorescent ligand binding inhibition, active compounds read high; at 5.4 µM unless noted.
Sequence of fMet-Leu-Phe receptor (Homo sapiens) (P21462 whole entry, looked up): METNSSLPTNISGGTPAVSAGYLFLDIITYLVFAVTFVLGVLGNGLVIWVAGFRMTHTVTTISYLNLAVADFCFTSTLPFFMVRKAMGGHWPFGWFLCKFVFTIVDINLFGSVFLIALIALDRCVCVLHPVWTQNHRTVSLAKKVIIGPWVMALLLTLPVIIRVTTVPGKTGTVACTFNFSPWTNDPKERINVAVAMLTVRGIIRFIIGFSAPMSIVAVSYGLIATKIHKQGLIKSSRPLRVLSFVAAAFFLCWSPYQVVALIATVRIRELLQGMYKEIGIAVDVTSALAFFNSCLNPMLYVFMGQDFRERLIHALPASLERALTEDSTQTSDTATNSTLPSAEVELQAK
On to `COc1ccc(-c2cn3cccnc3n2)cc1NC(=O)C1CCCCC1`, for which the inhibition is 3.2% [at 6.3 µM].
To `COc1ccc(-c2cn3cccnc3n2)cc1NC(=O)c1ccccc1F` belongs 2.4% [at 6.1 µM].
In the case of `CCOC(=O)N1CCN(c2nc(-c3ccc(F)cc3)cc(C(F)(F)F)n2)CC1`, the inhibition is 0.3% [at 5.6 µM].
To `COc1ccc(-c2cn3cccnc3n2)cc1NC(=O)c1ccccc1Cl` belongs -3.1% [at 5.9 µM].
The same measure for `COc1cccc(-c2cc(C(F)(F)F)nc(N3CCN(C)CC3)n2)c1`: 1.9% [at 6.3 µM]; for `COc1ccc(-c2cn3cccnc3n2)cc1NC(=O)C1CCCC1`: 6.6% [at 6.6 µM].
As to `O=C(O)CCCC(=O)N1CCN(c2nc(-c3ccccc3)c3ccccc3n2)CC1`, the inhibition was -2.1% [at 5.5 µM].
Consider `C/C=C\C(=O)Nc1cc(-c2cn3cccnc3n2)ccc1OC`, for which the inhibition was 4% [at 7.2 µM].
The same measure for `O=C(O)C1CC=CCC1C(=O)N1CCN(c2nc(-c3ccccc3Cl)c3cc(Br)ccc3n2)CC1` (stereo not drawn): 5.3% [at 4 µM]; for `COc1cccc(-c2cc(C(F)(F)F)nc(N3CCN(c4ccc(F)cc4)CC3)n2)c1`: 1.7% [at 5.1 µM].
To `CCC(=O)Nc1cc(-c2cn3cccnc3n2)ccc1OC` belongs 5% [at 7.5 µM]; to `CCOCC(=O)Nc1cc(-c2cn3cccnc3n2)ccc1OC`, 2.3% [at 6.8 µM].
To `Clc1cccc(-c2nc(N3CCN(C4CCCCC4)CC3)nc3c2COc2ccccc2-3)c1` belongs -4.5% [at 4.8 µM]; to `COc1ccc(-c2nc(N3CCN(Cc4ccc(Cl)cc4)CC3)[nH]c(=O)c2C#N)cc1`, -5.9% [at 5.1 µM].
For the compound `COc1cccc(-c2cc(C(F)(F)F)nc(N3CCN(C(c4ccccc4)c4ccccc4)CC3)n2)c1`, the inhibition is 2.6% [at 4.4 µM].
To `COc1ccc(-c2cn3cccnc3n2)cc1NC(=O)CCc1ccccc1` belongs 6.4% [at 6 µM].
`O=C(O)CCCC(=O)N1CCN(c2nc(-c3ccccc3)c3cc(Br)ccc3n2)CC1`: the inhibition is -1.2% [at 4.6 µM].
The same measure for `COc1ccc(C2CC(=O)c3cnc(N4CCN(Cc5ccc6c(c5)OCO6)CC4)nc3C2)cc1` (stereo not drawn): 0.4% [at 4.7 µM].
To `COc1ccc(-c2cn3cccnc3n2)cc1NC(=O)c1ccc(C(C)(C)C)cc1` belongs 5.7% [at 5.6 µM]; to `COc1ccc(-c2cn3cccnc3n2)cc1NC(=O)c1cccc(C)c1`, -4.1% [at 6.2 µM].
To `CC(C)(C)OC(=O)N1CCN(c2nc(-c3ccccc3)c3cc(Br)ccc3n2)CC1` belongs 3.5% [at 4.7 µM]; to `Clc1cccc(-c2nc(N3CCN(c4ccccn4)CC3)nc3c2COc2ccccc2-3)c1`, 1.7% [at 4.9 µM].
Take `COc1ccc(-c2cn3cccnc3n2)cc1NC(=O)c1ccc(OC)c(OC)c1`: the inhibition is -5.3% [at 5.5 µM].
The same measure for `COc1ccc(C2CC(=O)c3cnc(N4CCN(Cc5ccc6c(c5)OCO6)CC4)nc3C2)c(OC)c1` (stereo not drawn): -4.7% [at 4.4 µM].
To `FC(F)(F)c1cc(-c2cccs2)nc(N2CCN(Cc3ccccc3)CC2)n1` belongs 0.4% [at 5.5 µM]; to `COc1ccc(-c2cn3cccnc3n2)cc1NC(=O)c1ccccc1`, -4.9% [at 6.5 µM].
To `CC(C)(C)OC(=O)N1CCN(c2nc(-c3ccccc3Cl)c3cc(Br)ccc3n2)CC1` belongs 8.5% [at 4.4 µM]; to `Cc1ccc2nc(N3CCN(C(=O)CCC(=O)O)CC3)nc(-c3ccccc3)c2c1`, 5.7% [at 5.5 µM]; to `COc1ccc(-c2cc(C(F)(F)F)nc(N3CCN(c4ccc(F)cc4)CC3)n2)cc1OC`, -1.4% [at 4.8 µM].
On to `CN1CCN(c2nc(-c3ccccc3)cc(C(F)(F)F)n2)CC1`, for which the inhibition is -5.9% [at 6.9 µM].
The same measure for `CCN1CCN(c2nc(-c3ccc(Cl)cc3)cc(C(F)(F)F)n2)CC1`: -3.5% [at 6 µM]; for `O=C(O)/C=C\C(=O)N1CCN(c2nc(-c3ccccc3)c3cc(Br)ccc3n2)CC1`: -5.7% [at 4.8 µM].
The same measure for `COc1ccc(-c2cn3cccnc3n2)cc1NC(=O)c1ccc(Br)cc1`: -0.1% [at 5.3 µM].
